This is an account of results in PubChem BioAssay.

Structures are written as SMILES. Several values for one entry are separate records, joined by “and”; a condition that tells them apart may be missing. Equal values may be shown once. Activity calls are given as the source filed them.

Experiment [1] relates to Plasmodium falciparum Sir2 (PF13_0152, Sir2A). The experiment can be described thus: pfSir2 binders on small-molecule microarrays, primary screen, biochemical, small-molecule microarray, 635 nm fluorescence (AID 1098).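 Further: score merges spot fluorescence intensity with its signal-to-noise ratio.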 The conditions noted are these: small-molecule microarray binding, fluorescence 635 nm; higher = more signal.
Experiment [2] can be described thus: small-molecule microarray binders of probe aDKK1, primary screen, biochemical, biotinylated probe, 635/667 nm fluorescence (AID 1099).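 Further: score merges 667nm spot fluorescence with signal to noise across triplicate slides.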 The conditions noted are these: higher = more signal.
Experiment [3] can be described thus: small-molecule microarray binders of probe aCHRDL2, primary screen, biochemical, biotinylated probe, 635/667 nm fluorescence (AID 1100). The conditions noted are these: higher = more signal.
The nature of experiment [4]: splicing luciferase reporter signal modulators, primary screen, spliceosome inhibition project, cell-based, HEK293, splice +/- reporter (AID 1101).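 Further: HEK293 cells carrying a splicing-competent luciferase reporter gene; test concentration not given here.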 The note with it: luminescence, 24 h, higher = more signal, called active from +8 up or from −8 down. (In a reporter assay the amount or activity of a reporter protein is the signal.)
Experiment [5] concerns the target Fibroblast growth factor 10 (Homo sapiens) (UniProt O15520). The experiment can be described thus: FGF10 binders on small-molecule microarrays, primary screen, biochemical, small-molecule microarray, 635 nm fluorescence (AID 1102). The conditions noted are these: FGF10 binding, fluorescence 635 nm, higher = more signal.
Experiment [6] has as its system glycogen synthase kinase-3 (GSK3A per assay name; protocol says GSK3B). Put plainly: GSK3 binders on small-molecule microarrays, primary screen, biochemical, small-molecule microarray, 635 nm fluorescence, GSK3A (AID 1103). Further: the record names both GSK3A and GSK3B. The conditions noted are these: small-molecule microarray binding, fluorescence 635 nm; higher = more signal.
Experiment [7] concerns the target Epidermal growth factor receptor (Homo sapiens) (UniProt P00533). The experiment can be described thus: EGFR binders on small-molecule microarrays, primary screen, biochemical, small-molecule microarray, 635 nm fluorescence (AID 1104).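 Further: score merges 667 nm emission intensity with spot signal to noise over triplicate slides.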 The note with it: EGFR binding, higher = more signal.
For experiment [8], the target named is Follistatin-related protein 3 (Homo sapiens) (UniProt O95633). Put plainly: FSTL3 binders on small-molecule microarrays, primary screen, biochemical, small-molecule microarray, 635 nm fluorescence (AID 1105).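 Further: score merges emission near 667 nm and signal to noise per printed spot across three slides.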 The note with it: FSTL3 binding, higher = more signal.
Follistatin-related protein 3 (Homo sapiens), sequence (O95633 whole entry, looked up): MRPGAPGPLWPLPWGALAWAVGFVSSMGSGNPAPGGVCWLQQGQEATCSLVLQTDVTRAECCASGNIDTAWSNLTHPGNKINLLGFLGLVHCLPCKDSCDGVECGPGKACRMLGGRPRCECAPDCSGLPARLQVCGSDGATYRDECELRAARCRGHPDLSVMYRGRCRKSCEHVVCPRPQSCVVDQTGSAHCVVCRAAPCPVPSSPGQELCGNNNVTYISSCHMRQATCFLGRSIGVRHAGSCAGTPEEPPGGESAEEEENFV
Experiment [9] has as its target Dickkopf-related protein 1 (Homo sapiens) (UniProt O94907). Put plainly: DKK1 binders on small-molecule microarrays, primary screen, biochemical, small-molecule microarray, 635 nm fluorescence scan (AID 1106).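 Further: score merges emission near 667 nm with signal to noise over three replicate slides.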 The conditions noted are these: DKK1 binding, higher = more signal.
Experiment [10] concerns Inhibin beta A chain (activin A). The experiment can be described thus: INHBA (activin A) binders on microarrays, primary screen, biochemical, small-molecule microarray, 635 nm fluorescence scan (AID 1107).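 Further: mouse activin A protein probed at 4.33 µg/mL on printed slides; score merges bound-protein fluorescence near 667 nm with spot signal-to-noise.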 The conditions noted are these: small-molecule microarray binding, higher = more signal.
Experiment [11] relates to Human papillomavirus type 1a protein E7 (residues 44-93). Put plainly: HPV1a E7 fragment binders on microarrays, primary screen, biochemical, small-molecule microarray, residues 44-93, 635 nm fluorescence (AID 1108).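 Further: E7 fragment applied at 1 µg/mL in TBST for 1 h at 4 C; score combines spot fluorescence with its signal to noise ratio.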 The conditions noted are these: small-molecule microarray binding, fluorescence 635 nm; higher = more signal.
Experiment [12] is described as follows: modulators of HCV replicon luciferase signal, primary screen, HCV replication inhibitor project, Huh7 cells, luciferase reporter (AID 1109).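 Further: huh7 hepatoma cells harbouring a luciferase neomycin HCV replicon reporter; luciferase luminescence as measure of HCV replicon replication; test concentration not given here.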 The note with it: 48 h, higher = more signal. (In general: In antiviral work, replicon cells carry a viral genome segment that copies itself.)
Experiment [13] concerns the target Left-right determination factor 2 (Homo sapiens) (UniProt O00292). Put plainly: LEFTY2 binders on small-molecule microarrays, primary screen, biochemical, small-molecule microarray, 635 nm fluorescence scan (AID 1110). The note with it: LEFTY2 binding, higher = more signal.
Experiment [14] deals with Calmodulin-1 (Homo sapiens) (UniProt P0DP23). Put plainly: CALM1 binders on microarrays, EGTA buffer, profiling panel, biochemical, small-molecule microarray, Cy5-labelled CALM1 (AID 1111).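 Further: labelled calmodulin applied in Tris saline Tween buffer holding calcium plus EGTA and DTT.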 The conditions noted are these: Cy5-CALM1 binding fluorescence, higher = more signal.
Experiment [15] shares this target. The experiment can be described thus: calcium-bound CALM1 binders on microarrays, profiling panel, artefact control for SMM control-protein annotation, biochemical, small-molecule microarray, Cy5-labelled CALM1, plus calcium (AID 1112).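 Further: score merges spot fluorescence with signal to noise from triplicate slides.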 The conditions noted are these: Cy5-CALM1 binding fluorescence, higher = more signal.
Experiment [16] in a line: small-molecule microarray binders of probe aWnt5a, primary screen, biochemical, biotinylated probe, 635/667 nm fluorescence (AID 1113).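 Further: score merges 667 nm fluorescence intensity with signal-to-noise per printed feature.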 The conditions noted are these: higher = more signal.
Experiment [17] can be described thus: small-molecule microarray binders of probe aShh, primary screen, biochemical, biotinylated probe, 635/667 nm fluorescence (AID 1114).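 Further: probe is biotin-labelled aShh protein from a stem cell growth factor screen; measures binding of labelled protein to compounds printed on the slide; score merges feature fluorescence at 667 nm with signal-to-noise.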 The note with it: higher = more signal.
The nature of experiment [18]: small-molecule microarray binders of probe aNog, primary screen, biochemical, biotinylated probe, 635/667 nm fluorescence (AID 1115).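 Further: probe is biotinylated aNog protein used at 0.15 µg/mL for 1 h at 4 C; z-score combines 667 nm fluorescence of each spot with its signal to noise.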 The note with it: higher = more signal.
Experiment [19] concerns the target Torsin-1A-interacting protein 1 (Homo sapiens) (UniProt Q5JTV8). The experiment can be described thus: LAP1 binders from COS7 cell lysate, primary screen, small-molecule microarray, 635/667 nm fluorescence (AID 1116). The conditions noted are these: COS7-hLAP1 lysate binding, 635 nm fluorescence, higher = more signal.
Experiment [20] addresses Alpha-bungarotoxin (Bungarus multicinctus) (UniProt P60615). The experiment can be described thus: alpha-bungarotoxin binders on microarray, profiling panel, artefact control for SMM control protein annotation, biochemical, small-molecule microarray, Alexa647 label, 635/667 nm fluorescence (AID 1117). The note with it: alpha-BTX-A647 binding fluorescence, higher = more signal.

Alpha-bungarotoxin (Bungarus multicinctus), sequence (P60615 whole entry, looked up): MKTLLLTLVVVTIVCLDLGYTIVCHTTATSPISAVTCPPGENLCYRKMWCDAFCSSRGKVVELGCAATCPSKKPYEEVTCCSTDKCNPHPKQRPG
Epidermal growth factor receptor (Homo sapiens), sequence (P00533 whole entry, looked up): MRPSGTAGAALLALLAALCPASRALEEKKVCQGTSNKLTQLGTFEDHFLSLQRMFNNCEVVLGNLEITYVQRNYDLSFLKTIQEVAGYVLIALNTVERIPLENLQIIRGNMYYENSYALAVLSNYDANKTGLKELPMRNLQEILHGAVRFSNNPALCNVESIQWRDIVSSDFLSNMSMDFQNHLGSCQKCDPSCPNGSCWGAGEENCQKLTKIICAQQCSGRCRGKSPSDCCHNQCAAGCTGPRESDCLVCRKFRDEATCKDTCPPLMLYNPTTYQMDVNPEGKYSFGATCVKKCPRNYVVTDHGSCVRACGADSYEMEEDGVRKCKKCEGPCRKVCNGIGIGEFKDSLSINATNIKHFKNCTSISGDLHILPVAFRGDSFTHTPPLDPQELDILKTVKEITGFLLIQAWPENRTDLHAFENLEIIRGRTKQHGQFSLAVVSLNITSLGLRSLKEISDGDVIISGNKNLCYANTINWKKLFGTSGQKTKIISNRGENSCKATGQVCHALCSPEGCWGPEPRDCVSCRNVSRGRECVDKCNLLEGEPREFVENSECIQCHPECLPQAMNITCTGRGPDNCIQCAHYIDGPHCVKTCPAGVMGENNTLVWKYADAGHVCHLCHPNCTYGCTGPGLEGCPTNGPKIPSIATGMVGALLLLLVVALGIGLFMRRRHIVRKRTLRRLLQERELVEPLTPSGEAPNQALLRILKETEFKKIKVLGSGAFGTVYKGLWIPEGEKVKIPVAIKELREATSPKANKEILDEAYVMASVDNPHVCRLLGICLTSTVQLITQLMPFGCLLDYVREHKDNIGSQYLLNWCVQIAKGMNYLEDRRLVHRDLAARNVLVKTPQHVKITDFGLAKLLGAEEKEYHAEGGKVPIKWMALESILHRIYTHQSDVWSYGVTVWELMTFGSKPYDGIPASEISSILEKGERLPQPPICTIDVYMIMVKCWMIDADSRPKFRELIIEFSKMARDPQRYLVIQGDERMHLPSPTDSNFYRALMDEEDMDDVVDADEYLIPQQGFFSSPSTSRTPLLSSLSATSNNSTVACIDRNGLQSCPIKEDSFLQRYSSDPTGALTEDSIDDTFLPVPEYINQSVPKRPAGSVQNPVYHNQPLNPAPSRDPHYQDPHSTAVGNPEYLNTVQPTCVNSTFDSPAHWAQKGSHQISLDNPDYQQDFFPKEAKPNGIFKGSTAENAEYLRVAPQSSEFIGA
Torsin-1A-interacting protein 1 (Homo sapiens), sequence (Q5JTV8 whole entry, looked up): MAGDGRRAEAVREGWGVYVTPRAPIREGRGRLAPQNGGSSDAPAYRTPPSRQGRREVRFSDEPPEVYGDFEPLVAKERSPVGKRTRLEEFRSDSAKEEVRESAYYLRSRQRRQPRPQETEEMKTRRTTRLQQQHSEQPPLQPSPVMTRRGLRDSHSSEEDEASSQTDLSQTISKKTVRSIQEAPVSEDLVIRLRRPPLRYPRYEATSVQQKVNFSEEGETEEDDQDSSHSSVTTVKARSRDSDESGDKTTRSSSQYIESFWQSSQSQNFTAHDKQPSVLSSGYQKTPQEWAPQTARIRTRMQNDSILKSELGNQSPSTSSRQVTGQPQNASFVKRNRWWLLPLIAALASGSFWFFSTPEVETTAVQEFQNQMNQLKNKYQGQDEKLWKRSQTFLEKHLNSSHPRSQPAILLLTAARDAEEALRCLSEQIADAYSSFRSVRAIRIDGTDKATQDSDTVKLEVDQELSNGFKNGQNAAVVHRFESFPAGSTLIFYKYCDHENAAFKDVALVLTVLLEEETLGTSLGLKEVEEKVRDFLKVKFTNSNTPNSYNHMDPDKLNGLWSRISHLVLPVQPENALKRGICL
Fibroblast growth factor 10 (Homo sapiens), sequence (O15520 whole entry, looked up): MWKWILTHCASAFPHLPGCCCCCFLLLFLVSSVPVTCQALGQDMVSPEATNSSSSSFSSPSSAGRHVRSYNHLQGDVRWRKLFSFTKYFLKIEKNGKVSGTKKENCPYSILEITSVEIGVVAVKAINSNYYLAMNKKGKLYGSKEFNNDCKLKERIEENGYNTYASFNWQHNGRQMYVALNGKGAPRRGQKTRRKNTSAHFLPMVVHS
Left-right determination factor 2 (Homo sapiens), sequence (O00292 whole entry, looked up): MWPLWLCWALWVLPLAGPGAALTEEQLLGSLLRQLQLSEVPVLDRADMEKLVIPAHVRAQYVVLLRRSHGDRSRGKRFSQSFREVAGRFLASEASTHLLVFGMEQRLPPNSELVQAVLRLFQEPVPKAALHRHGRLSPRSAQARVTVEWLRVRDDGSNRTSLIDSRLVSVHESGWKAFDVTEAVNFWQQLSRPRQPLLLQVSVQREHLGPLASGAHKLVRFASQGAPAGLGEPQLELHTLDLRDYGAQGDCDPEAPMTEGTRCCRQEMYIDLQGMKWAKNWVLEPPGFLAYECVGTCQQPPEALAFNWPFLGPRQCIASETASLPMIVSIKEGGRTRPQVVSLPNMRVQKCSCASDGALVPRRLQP
Dickkopf-related protein 1 (Homo sapiens), sequence (O94907 whole entry, looked up): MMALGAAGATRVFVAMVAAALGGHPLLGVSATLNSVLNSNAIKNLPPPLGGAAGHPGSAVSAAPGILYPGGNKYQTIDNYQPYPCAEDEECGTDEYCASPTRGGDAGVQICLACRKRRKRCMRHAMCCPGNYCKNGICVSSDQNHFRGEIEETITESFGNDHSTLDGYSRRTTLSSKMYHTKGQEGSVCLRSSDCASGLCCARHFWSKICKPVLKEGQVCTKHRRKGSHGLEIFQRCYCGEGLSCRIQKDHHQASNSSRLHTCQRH

Regarding `C=CCN(CCCCC)C(=O)C(c1cccs1)N(CCOCCO)C(=O)/C=C\C(=O)O` (stereo not given), the composite z-score in [1] was 0.0427 and 0.42; in experiment [2] it was -0.588 and -0.228; in experiment [3] it was 0.658 and 0.6; in [5], -1.6 and -0.98; in experiment [6] it was -0.918 and -0.491; in [7], -1.05 and -0.766. Further, the composite z-score in [8] was -0.411 and -0.744; in experiment [9], -1.04 and -1.54; in [10], -1.79 and -0.36; in experiment [11] it was -1.74 and -0.0507; in experiment [13], -0.828 and -1.56; in experiment [14] it was -1.04 and -0.776. Further, the composite z-score was -0.408 and 0.326 in experiment [15]; -0.135 and -0.199 in [16]; -0.223 and -0.283 in experiment [17]; -0.308 and 0.0644 in [18]; -0.922 and -0.405 in [19]; -0.676 and 1.14 in experiment [20]. Besides, the z-score in experiment [4] was -0.841 (inactive) and -1.36 (inactive); in experiment [12], -0.572 and 0.96.
For the molecule `CCOC(=O)[C@@H]1CC2O[C@]23C[C@@H]1C(=O)N1CCC[C@@H]1[C@H]3O[Si](C)(C)C(C)(C)C` (stereo not given in full), the composite z-score in [1] is -0.494 and -0.107; in [2] it was -0.557 and -0.234; in experiment [3], -0.645 and -0.63; in [5] it was -0.438 and 0.433; in [6], -0.755 and 0.491; in experiment [7], -0.133 and -0.303. For the same molecule, the composite z-score in experiment [8] was -0.937 and 0.184; in experiment [9], 0.389 and 0.364; in [10], 0.456 and 0.999; in experiment [11] it was -1.22 and -0.182; in experiment [13] it was -0.125 and 0.446; in experiment [14] it was -0.46 and -0.641. Also, the composite z-score in [15] was -0.748 and -0.252; in experiment [16], -0.251 and -0.124; in experiment [17], -0.299 and -0.197; in experiment [18], -0.321 and -0.134; in experiment [19], -0.826 and -0.136; in experiment [20], 0.102 and -0.667. Further, the z-score in experiment [4] was 0.559 (inactive) and 0.577 (inactive); in [12], -0.417 and -0.4.
Turning to `O=C1NC(=O)C2C1C=CC(C(O)c1ccc([N+](=O)[O-])cc1)N2Nc1ccc(Cl)cc1Cl` (stereo not given), the composite z-score in [1] is 0.59 and 0.0889; in experiment [2], -0.0543 and 1.09; in [3], 0.765 and 0.824; in experiment [5], 0.945 and 0.229; in experiment [6] it was 0.0563 and 0.737; in [7], 0.0939 and -0.12. Besides, the composite z-score in [8] is 0.272 and 0.132; in experiment [9] it was 0.0264 and -0.297; in experiment [10] it was 1.13 and 1.31; in [11] it was 0.481 and -0.621; in [13], -0.176 and -0.0882; in experiment [14] it was 1.01 and 1.48. Further, the composite z-score is 0.436 and 0.0078 in experiment [15]; -0.0566 and 0.0775 in [16]; 0.0326 and -0.241 in [17]; 1.94 and 2.12 in experiment [18]; 1.9 and 1.62 in [19]; 1.18 and 1.56 in experiment [20]. Further, the z-score in [4] was -1.06 (inactive) and -1.49 (inactive); in experiment [12], 0.175 and -1.19.
Take `CC(=O)OC[C@H]1O[C@H](C#CC(C)(C)C)C=C[C@@H]1OC(C)=O`: the composite z-score in experiment [1] was 0.731; in experiment [2], 0.202; in experiment [3], -0.508; in experiment [5], 0.871; in experiment [6], 0.225; in [7], 0.274. The composite z-score in [8] is 1.31; in experiment [9], 0.535; in experiment [10], -0.209; in experiment [11], 1.31; in [13] it was 0.934; in experiment [14], 0.957. Also, the composite z-score in experiment [15] was 0.189; in [16], -0.191; in [17] it was 0.0596; in experiment [18], -0.433; in experiment [19] it was 0.852; in experiment [20] it was 1.09. The z-score in [4] is 1.16 (inactive); in experiment [12], -1.94.
Consider `C#CCN1C(/C=C/c2ccccc2)C(=O)OC[C@H]1c1ccccc1` (stereo not given in full), for which the composite z-score in experiment [1] is 0.025 and 1.16; in experiment [2], -0.23 and -0.207; in experiment [3], -0.688 and -0.55; in experiment [5], 0.33 and 0.0389; in experiment [6], 0.658 and 0.0786; in [7] it was 0.62 and 0.18. Further, the composite z-score in experiment [8] is 0.755 and 0.747; in [9] it was 0.69 and 0.375; in experiment [10], 0.902 and 0.0774; in experiment [11], 0.267 and 0.514; in experiment [13], 0.673 and 0.247; in [14] it was -0.451 and -0.295. Also, the composite z-score in [15] was -0.545 and -0.383; in [16], -0.0033 and -0.0607; in [17], 0.0328 and -0.138; in experiment [18], -0.115 and -0.385; in experiment [19] it was 0.341 and -0.35; in experiment [20], 0.348 and -0.144. The z-score in experiment [4] is -2.64 (inactive) and -0.366 (inactive); in experiment [12] it was -1 and -2.09.
Regarding `CO[C@H]1COC(=O)CC=C[C@@H](C)COC(=O)[C@@H](OCc2ccccc2)C=C[C@@H]1C`, the composite z-score in experiment [1] is 0.661; in experiment [2], -0.533; in [3], -1.54; in experiment [5] it was 0.241; in [6] it was 1.1; in [7], 0.831. The composite z-score in [8] is 1.32; in [9], 0.644; in [10], 1.57; in [11] it was -0.418; in experiment [13], 1.32; in experiment [14] it was -0.779. Besides, the composite z-score in [15] is -2.05; in [16], -0.34; in experiment [17] it was 0.149; in experiment [18] it was -0.378; in [19], 0.417; in [20], 0.205. Also, the z-score in [4] is 0.19 (inactive); in experiment [12] it was -0.0629.
